Experimental data from PubChem BioAssay AID1259341 (Broad Institute, 2017).
A number with no mark means an inactive call. Activity calls are given as the source filed them.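 The calls were made as follows: active = activity change under -35% in any replicate well, with more than 20 beads read in that well; inactive = the rest.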

Target: Caspase recruitment domain-containing protein 9 (Homo sapiens) + E3 ubiquitin-protein ligase TRIM62 (Homo sapiens) (UniProt Q9H257+Q9BVG3)
Assay: CARD9/TRIM62 protein interaction inhibitors – cell lysate, HEK293FT lysates, Luminex bead ELISA, primary screen (AID 1259341);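 also: PE anti-Flag signal of Flag-CARD9 captured by myc-TRIM62 beads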
Details: PE fluorescence, active compounds read low, concentration not given here

Caspase recruitment domain-containing protein 9 (Homo sapiens) + E3 ubiquitin-protein ligase TRIM62 (Homo sapiens), sequence (Q9BVG3 whole entry, looked up, the tested form may be a part): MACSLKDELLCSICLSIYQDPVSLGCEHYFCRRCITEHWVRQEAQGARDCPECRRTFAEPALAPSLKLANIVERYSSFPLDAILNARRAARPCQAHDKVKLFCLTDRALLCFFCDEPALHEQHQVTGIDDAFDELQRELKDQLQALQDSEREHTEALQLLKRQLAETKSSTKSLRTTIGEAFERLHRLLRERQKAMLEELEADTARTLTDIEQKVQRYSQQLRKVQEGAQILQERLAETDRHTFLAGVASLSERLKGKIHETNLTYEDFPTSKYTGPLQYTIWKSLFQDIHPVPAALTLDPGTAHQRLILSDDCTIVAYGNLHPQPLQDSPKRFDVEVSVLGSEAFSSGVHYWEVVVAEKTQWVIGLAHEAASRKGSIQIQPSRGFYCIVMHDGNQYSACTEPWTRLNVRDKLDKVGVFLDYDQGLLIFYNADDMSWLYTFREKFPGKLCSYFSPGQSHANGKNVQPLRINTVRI
Caspase recruitment domain-containing protein 9 (Homo sapiens) + E3 ubiquitin-protein ligase TRIM62 (Homo sapiens), sequence (Q9H257 whole entry, looked up, the tested form may be a part): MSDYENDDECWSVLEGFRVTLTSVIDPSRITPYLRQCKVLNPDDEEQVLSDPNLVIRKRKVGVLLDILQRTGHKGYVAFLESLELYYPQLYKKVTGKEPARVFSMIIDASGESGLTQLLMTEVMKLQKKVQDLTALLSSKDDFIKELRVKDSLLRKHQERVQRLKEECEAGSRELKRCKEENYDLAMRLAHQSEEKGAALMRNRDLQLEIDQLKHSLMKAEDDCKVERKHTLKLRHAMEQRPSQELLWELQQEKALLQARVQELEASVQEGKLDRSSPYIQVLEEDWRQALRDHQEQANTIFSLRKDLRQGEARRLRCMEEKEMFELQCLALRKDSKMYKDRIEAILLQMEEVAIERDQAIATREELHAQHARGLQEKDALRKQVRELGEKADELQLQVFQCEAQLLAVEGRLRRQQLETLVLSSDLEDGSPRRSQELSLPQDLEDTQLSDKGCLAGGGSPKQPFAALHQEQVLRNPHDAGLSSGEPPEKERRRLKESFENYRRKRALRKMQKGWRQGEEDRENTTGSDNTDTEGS

Row | SMILES | activity change, negative = inhibition
1 | Cc1c(/C=C/c2nc3ccccc3c(=O)n2-c2ccccn2)c2ccccc2n1C | -1.2%
2 | Cc1occc1C(=O)NCc1cccc(CNC(=O)c2ccoc2C)c1 | 3.25%
3 | CC(C(=O)N1CCCC1)N1CCN(c2ccccc2O)CC1 (centres undefined) | 5.92%
4 | O=C(COC(=O)c1cc(-c2cccs2)nc2ccccc12)NCc1ccco1 | -1.49%
5 | CCCOc1ccc(CCC(=O)O)cc1 | -3.23%
6 | C[C@H](CO)N1C[C@H](C)[C@@H](CN(C)C(=O)C2CCCCC2)OCCCC[C@H](C)Oc2ccc(NS(=O)(=O)c3ccc(Cl)cc3)cc2C1=O | 8.52%
7 | CN(C)C(CN=C1NS(=O)(=O)c2ccccc21)c1ccco1 (centres undefined) | -0.48%
8 | O=C(CCn1cncn1)N1CCC(n2cc(-c3ccccn3)nn2)CC1 | 3.29%
9 | CC1CCN(c2nc(-c3ccco3)c3c(c2C#N)CC(C)(C)OC3)CC1 | 5.51%
10 | C[C@H](CO)N1C[C@H](C)[C@@H](CN(C)C(=O)C2CCCCC2)OCCCC[C@H](C)Oc2ccc(NS(=O)(=O)c3cn(C)cn3)cc2C1=O | -7.17%
11 | O=C(NCC1CCCO1)c1cc(-c2ccco2)nc2ccccc12 (centres undefined) | -3.93%
12 | CC(C)(C)c1ccc(-c2nc(C#N)c(NCc3ccncc3)o2)cc1 | 6.53%
13 | NC(=O)C1(N2CCCCC2)CCN(c2ncc(NC(=O)c3cccc(Cl)c3)cc2C(=O)O)CC1 | -53.8% (active)
14 | O=C(O)c1cc(-c2ccc(-c3ccc(F)cc3)o2)nc2ccccc12 | -7.53%
